Cycloheximide cs: affects cycloheximide protein synthesis inhibition readout, counter-screen | cell reporter, cycloheximide protein synthesis inhibition counterscreen | max response, % | 300,000 compounds, 12% hits | AID 2314; in the data active = max response mostly above about 13%, no sharp cut-off; inactive = mostly below about 14%; also: read at 38.3 µM for the half of the compounds with a filed dose
NS1 function inh: inhibitors of influenza NS1 protein function; Potency, µM (doses to about 46.1 µM); 270,000 compounds, 0.4% hits; calls by dose curve; also: actives are rising curves; nearly all actives have a fitted effect of over 50% in size
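Growth recovery, yeast-based: influenza A NS1 expressed in S. cerevisiae causes slow growth, and suppressors are detected by OD600. The parent strain without NS1 is used as positive control.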
Shiga inhibitor: blocks Shiga toxin action in Vero cells | Vero cells, Shiga toxin protein synthesis inhibition reporter | inhibition, % at 38.7 µM | 290,000 compounds, 9.2% hits | AID 2315; in the data active = inhibition mostly above about 28%, no sharp cut-off; inactive = mostly below about 43%
Pf growth 96h: inhibits malaria parasite growth, 96 h; P. falciparum luciferase reporter growth, 96 h; Potency, µM (doses to about 28.7 µM), most hits filed as inhibitors; 320,000 compounds, 6.9% hits
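Delayed-death screen, second-generation endpoint: infected erythrocytes, 2% hematocrit, 0.05% parasitemia final; 96 hours at 37 C, 5% CO2; luciferase detection reagent; luminescence decrease equals reduced growth.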
Pf growth 48h: inhibits P. falciparum growth in the first generation, 48 h. Potency, µM (doses to about 28.7 µM), usual class: inhibitors. 310,000 compounds, 5.9% hits. P. falciparum luciferase growth in erythrocytes, 48 h
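A one-generation exposure of luciferase-tagged malaria parasites in RPMI 1640/Albumax erythrocyte culture, 37 C and 5% CO2. Inhibition is inferred from decreased luminescence after adding detection reagent.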
SARS PLP yeast: inhibitors of SARS-CoV papain-like protease in yeast | 330,000 compounds, 0.19% hits | Potency, µM (series often up to 32.9 µM), hits mostly activators | S. cerevisiae expressing SARS-CoV PLpro, growth rescue; calls by dose curve; also: nearly all actives have a fitted effect of over 55% in size
Each line names hits and unclear results; the compound was inactive in the other large screens. Compounds with a hit are over-represented: about 21% of the library has one in this group of screens. Unless noted, calls follow the shape of the dose curve; as a rule, active = well fitted inhibition curve with a large enough effect; inconclusive = small, poorly fitted or top-dose-only effect, or another doubt; inactive = no such curve, though single readings can be large or run the other way.

CC(C)(C)c1cc(N2CCOCC2)n2ncc(-c3ccc(Cl)cc3)c2n1	Cycloheximide cs 31, Pf growth 96h inconclusive, Pf growth 48h inconclusive
CC(C)(C)OC(=O)NCCCC[C@@H](C(=O)N1CCN(C(=O)OC(C)(C)C)CC1)n1cc(CCC(=O)O)nn1	none
CC(C)(C)OC(=O)CC[C@@H](C(=O)NCCCCCCCCCCC(=O)N1CCN(C(=O)OC(C)(C)C)CC1)n1cc(CCCCCNC(=O)OC(C)(C)C)nn1	Pf growth 96h 0.329µM, Pf growth 48h 0.37µM (no result: Cycloheximide cs, NS1 function inh, Shiga inhibitor)
O=c1cc(-c2cc(O)c(O)c([C@@H]3O[C@H](CO)[C@@H](O)[C@H](O)[C@H]3O)c2)oc2cc(O[C@@H]3O[C@H](CO)[C@@H](O)[C@H](O)[C@H]3O)cc(O)c12	none (no result: NS1 function inh, Pf growth 96h, Pf growth 48h, SARS PLP yeast)
Cc1nc2cc(-c3cccc(F)c3)nn2c(N2CCN(C(=O)c3ccco3)CC2)c1C	Cycloheximide cs 61, Shiga inhibitor 94, Pf growth 96h inconclusive (no result: Pf growth 48h)
O=C(N/N=C\c1ccc(Oc2ccccc2)cc1)c1csnn1	Cycloheximide cs 47, Shiga inhibitor 97 (no result: NS1 function inh)
O=C(NCCc1ccccc1)c1cccc(Br)n1	Cycloheximide cs 78, Shiga inhibitor active (no result: NS1 function inh, Pf growth 96h, Pf growth 48h, SARS PLP yeast)
CSc1ccccc1C(=O)Nc1ccc(C)c(C)c1	Cycloheximide cs 42, Shiga inhibitor 91 (no result: Pf growth 96h)
CC(C)(C)SCCNC(=O)CN(c1ccccc1)S(=O)(=O)c1ccccc1	Pf growth 96h inconclusive, Pf growth 48h inconclusive
O=C(COc1ccc2ccccc2c1Br)N1CCCCC1	Cycloheximide cs 62.4, Shiga inhibitor 88.5
COc1ccccc1CC(=O)Nc1ccc(-c2noc(COc3cccc(C)c3C)n2)cc1	Pf growth 96h 15µM (no result: Pf growth 48h)
CN(C)c1ccc(NC(=O)Oc2ccccc2)cc1	Cycloheximide cs 29, Shiga inhibitor 60, Pf growth 96h 0.15µM (no result: Pf growth 48h)
Cc1cccc(NC(=S)Nn2cnnc2)c1C	Cycloheximide cs 38, Pf growth 96h inconclusive
CC1(C)CC(=O)C=C(NNC(=O)c2ccccc2O)C1	none
CCOC(=O)C1CCCN(C(=O)C(=O)c2cn(CC(=O)N3CCOCC3)c3ccccc23)C1 (stereo not drawn)	none
CC(=O)N1CCC(C(=O)N2CCN(S(=O)(=O)c3cccs3)CC2)CC1	none
O=C(C1CCN(S(=O)(=O)c2cccnc2)CC1)N1CCN(C2CCCC2)CC1	Pf growth 96h 10µM
O=C(O)CCC(=O)Nc1ccc(/C=C/C(=O)C2CC2)cc1	Cycloheximide cs 29.4
O=C(Nc1ccccc1)O[C@@H]1C[C@H]2CCC(=O)N3CC[C@@H](C1)[C@@H]23	Cycloheximide cs 31, Shiga inhibitor 38
COc1ccc(-n2nc(C(=O)NCC(=O)N3CCN(c4ccccc4F)CC3)c3ccccc3c2=O)cc1	none
NCCCNCCCCNCCCNC(=O)Cc1ccc(O)cc1	none (no result: NS1 function inh, Pf growth 96h, Pf growth 48h, SARS PLP yeast)
CCOC(=O)c1cccc(C2=CC(=O)C[C@H](c3ccc(Cl)cc3)C2)c1	Pf growth 96h inconclusive, Pf growth 48h 13.1µM (no result: Cycloheximide cs, NS1 function inh, Shiga inhibitor)
O=C(c1cccc(C(F)(F)F)c1)c1c[nH]c(C(=O)NCC2CCCO2)c1 (stereo not drawn)	Pf growth 48h inconclusive (no result: NS1 function inh)
O=C(CCNS(=O)(=O)c1ccc(Cl)cc1)Nc1ccncc1	none
Cc1cccc(NS(=O)(=O)c2ccc(C)c(C(=O)NCC(c3ccco3)N3CCCCC3)c2)c1 (stereo not drawn)	Pf growth 96h inconclusive, Pf growth 48h 13.1µM (no result: Cycloheximide cs, NS1 function inh, Shiga inhibitor)
CC1CCCCN1C(=O)Cn1cc(C=O)c2ccccc21 (stereo not drawn)	Pf growth 96h 13µM
Cc1cc(N2CCC(C)CC2)n2ncc(-c3ccccc3)c2n1	Cycloheximide cs 44, Shiga inhibitor 132
CCCCC(=O)Nc1ccc(NC(=O)c2cnccn2)cn1	Cycloheximide cs 25
O=c1c2[nH]cnc2n(-c2cccc(Br)c2)c(=O)n1Cc1ccccc1	none
COc1ccc(-c2nnc(SCC(=O)NCCC(C)C)nc2-c2ccc(OC)c(OC)c2)cc1OC	Pf growth 96h inconclusive, Pf growth 48h inconclusive
CCOc1ccc(NC(=O)c2ccc(NC(=S)NC3CCCCC3)cc2)cc1	Cycloheximide cs 23.7, Pf growth 96h inconclusive, Pf growth 48h inconclusive
CN(c1ccccc1)S(=O)(=O)c1cccc(C(=O)NCCc2ccc(O)c(O)c2)c1	Pf growth 96h inconclusive, Pf growth 48h 13.1µM
O=S(=O)(NCc1ccccc1)c1cccc2cccnc12	none (no result: Pf growth 96h)
COc1ccc(CC(=O)Nc2ccc(-c3noc(-c4ccccc4OC)n3)cc2)cc1	Cycloheximide cs 27, Pf growth 96h inconclusive (no result: Pf growth 48h)
O=C(Nc1ccccc1C(F)(F)F)N1CCCCCC1	Cycloheximide cs 9.6, Shiga inhibitor 35, Pf growth 96h inconclusive
Cc1cc(=O)[nH]c(-c2ccccc2OC(F)(F)F)n1	none
O=C(O)CCC(=O)NNC(=O)CCC(=O)Nc1ccccc1	none
CC(=O)Nc1ccc(N(C(=O)c2ccco2)C(C(=O)NC2CCCC2)c2ccc(N3CCOCC3)cc2)cc1 (stereo not drawn)	Pf growth 48h inconclusive
COc1cc2cc(CCO)oc(=O)c2cc1OC	none (no result: Cycloheximide cs, NS1 function inh, Shiga inhibitor, Pf growth 96h, Pf growth 48h)
COc1ccc([C@H]2CC(=O)C=C(c3ccc(F)cc3OCc3ccccc3)C2)cc1OC	Pf growth 96h inconclusive, Pf growth 48h 9.28µM (no result: Cycloheximide cs, NS1 function inh, Shiga inhibitor)
O=C(CSc1nnc(-c2ccc(O)cc2)o1)Nc1ccccc1	Cycloheximide cs 28, Shiga inhibitor 61
CN(C)c1ccc(/C=N\NC(=O)c2csnn2)cc1	Cycloheximide cs 18, Shiga inhibitor 32
CCN(CC)S(=O)(=O)c1cc(C(=O)OCC(=O)Nc2cccc(Br)c2)ccc1F	none
CC(C)C[C@H]1CN=C(Nc2ccccc2)N1CC1CCCCCC1	Pf growth 96h 10µM, Pf growth 48h inconclusive (no result: Cycloheximide cs, NS1 function inh, Shiga inhibitor)
Fc1ccc(-c2nn3c(C4COc5ccccc5O4)nnc3s2)cc1 (stereo not drawn)	Pf growth 96h inconclusive, SARS PLP yeast inconclusive
COc1ccc(OC)c(NC(=O)CN2C(=O)NC3(CCOc4ccccc43)C2=O)c1 (stereo not drawn)	Pf growth 96h inconclusive (no result: Pf growth 48h)
COc1ccc(CCC(=O)Nc2ccc(-c3noc(-c4ccc(OC)c(OC)c4)n3)cc2)cc1	Pf growth 48h inconclusive
CCN(CC)C(=O)Oc1ccccc1NC(C)=O	Pf growth 96h 9.28µM
O=C(CN1C(=O)NC2(CCOc3ccccc32)C1=O)NCCc1ccccc1 (stereo not drawn)	none (no result: Cycloheximide cs, NS1 function inh, Shiga inhibitor, Pf growth 96h, Pf growth 48h)
COc1ccc(-n2c(=O)[nH]cc(C(=O)Nc3ccc4c(c3)OCCO4)c2=O)cc1OC	none
O=C(Nc1cccc(F)c1)Nc1cnccn1	Pf growth 96h inconclusive
CCc1cc[n+](-c2nc3ccccc3nc2[N-]S(=O)(=O)c2ccc(Br)s2)cc1	Cycloheximide cs 13.0, Pf growth 96h inconclusive
O=C(Nc1nncs1)C12CC3CC(CC(Cl)(C3)C1)C2	none
Cc1nn(-c2ccccc2)c(N)c1C1(O)C(=O)Nc2ccccc21 (stereo not drawn)	none
CCC(C)NC(=O)CSc1nnc(-c2cc(OC)c(OC)c(OC)c2)c(-c2cc(OC)c(OC)c(OC)c2)n1 (stereo not drawn)	Pf growth 48h 10.4µM
Cc1cc(=O)oc2cc(NC(=O)[C@H](CCCCN)NC(=O)[C@H](CC3CCCCC3)NC(=O)OCC3c4ccccc4-c4ccccc43)ccc12	none (no result: NS1 function inh, Pf growth 96h, Pf growth 48h, SARS PLP yeast)
COC(=O)C1C(=O)C2=C(CC1C)Nc1ccccc1NC2c1ccc(C)s1 (stereo not drawn)	none
COCCn1c(SCC(=O)Nc2ccc(S(=O)(=O)N3CCOCC3)cc2)nc2ccccc21	Pf growth 48h 10µM
COc1ccc(-c2noc(=O)n2Cc2ccccc2F)cc1	Pf growth 96h inconclusive
CC(=O)Nc1ccc(Nc2cc(C)nc3c(-c4ccc(Cl)cc4)c(C)nn23)cc1	Pf growth 48h inconclusive

Screening data from PubChem.
